Hits are enriched below; roughly 4.3% of the tested compounds scored in any of these assays.
BoNT-F LC inh: BoNT/F light chain protease inhibitors, primary screen, biochemical, flow cytometry, MLPCN library; inhibition, % at 10 µM; Multiplex microsphere protease cleavage assay; actives 0.22% (n = 360,000); Botulinum neurotoxin type F light chain protease (Clostridium botulinum); in the data active = inhibition above about 35%, passing the limit was not always enough; inconclusive = no clear call, values can overlap the other calls; note: plate controls were buffer without enzyme for full effect and enzyme alone for no effect
PfHsp40 yeast: rescue of yeast from PfHsp40 toxicity, primary screen, S. cerevisiae, ATP luminescence; actives 0.68% (n = 340,000); AID 504582, 2011; growth rescue, % at 12.5 µM; S. cerevisiae expressing PfHsp40, growth rescue; in the data active = growth rescue above about 28%, passing the limit was not always enough; inconclusive = no clear call, values can overlap the other calls;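 note: yeast W303a lacking pdr1 and pdr3 grown in galactose medium; growth measured after three days at 30 °C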
Anthrax LF prot: Bacillus anthracis LF protease inhibitors, primary screen, biochemical, multiplex microsphere, MLPCN library; Lethal factor (Bacillus anthracis), P15917; multiplex microsphere protease cleavage assay; inhibition, % at 10 µM; actives 0.12% (n = 360,000); note: plate controls were buffer without enzyme for full effect and enzyme alone for no effect
MazEF act: activators of E. coli MazEF toxin-antitoxin RNase, primary screen, biochemical, fluorescence, uHTS; Endoribonuclease toxin MazF (Escherichia coli (strain K12)), P0AE70; FAM/BHQ RNA-DNA oligo cleavage fluorescence, 5 h; activation, % at 20 µM; actives 0.32% (n = 350,000); AID 504720, 2011; in the data active = activation above about 50%
Target sequence (P0AE70 whole entry, looked up): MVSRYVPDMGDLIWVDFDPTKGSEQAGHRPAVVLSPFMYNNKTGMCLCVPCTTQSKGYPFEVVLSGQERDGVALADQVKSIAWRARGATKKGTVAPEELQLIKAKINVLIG
Bead autofluor: counter-screen for toxin protease inhibitors: compound fluorescence. fluorescence intensity (no concentration beside the values). compound autofluorescence counterscreen, microsphere flow cytometry; hits give high values. actives 3.1% (n = 360,000); in the data active = fluorescence intensity above about 16000; inconclusive = no clear call, values can overlap the other calls
BoNT A protease: BoNT/A light chain protease inhibitors, primary screen, biochemical, flow cytometry, MLPCN library | multiplex microsphere protease substrate cleavage | actives 0.17% (n = 360,000) | inhibition, % at 10 µM | Botulinum neurotoxin type A light chain protease (Clostridium botulinum A str. ATCC 3502) | AID 588499, 2011; note: plate controls were buffer without enzyme for full effect and enzyme alone for no effect
* = called active by the depositor; ? = inconclusive; · = no result shown. Cut-off read from the data, not from the text of the source, unless noted: active = inhibition above about 30%; inconclusive = no clear call, values can overlap the other calls; inactive = below that.

SMILES	BoNT-F LC inh	PfHsp40 yeast	Anthrax LF prot	MazEF act	Bead autofluor	BoNT A protease
CC12CCC(C(=O)NCc3ccc(Cl)cc3)(OC1=O)C2(C)C (stereo not drawn)	-2.9	4.9	3.2	3.6	21504*	-2.6
CCOC(=O)c1cc2c(=O)n3ccccc3nc2n(C)c1=NC(=O)c1c(-c2c(F)cccc2Cl)noc1C	-2.3	0.1	15.2	9.1	5351	16.7
CC1CCc2c(sc(N)c2C(N)=O)C1 (stereo not drawn)	-4.4	-0.6	1.1	-5.2	17162*	-3.4
C=CCN1C(=O)/C(=C2/Sc3ccc(OC)cc3N2CC)SC1=S	?	-1.2	17.5	752.5*	4070	-1.2
O=C(Nc1c(Cl)cc(Cl)cc1-c1nc2ccccc2s1)c1ccc(Br)o1	-5.5	-1.1	-0.1	3.6	17431*	?
C=CCNC(=O)c1ccc(N(Cc2ccc(Cl)cc2)S(C)(=O)=O)cc1	38.7*	0.8	9.7	7.0	3005	1.1
COc1ccc(/C=N/OCc2nc3c4c(ncn3n2)Oc2ccc3ccccc3c2C4c2ccccc2)cc1 (stereo not drawn)	0.4	-1.0	-0.8	-29.5	23152*	1.2
O=C(O)c1cccc(N2C(=O)c3cccc4cccc(c34)C2=O)c1	2.1	-1.4	-6.2	4.9	3411	-0.5
CCOCCCNC(=O)N[C@H](C(=O)OC)C(C)CC (stereo partly drawn)	-2.2	0.1	-0.3	-4.3	6347	0.0
COc1ccc(OCCNc2cc(N3CCCCC3)ccc2[N+](=O)[O-])cc1	-23.6	-1.1	-11.2	-2.4	2997	-1.9
O=C(O)CCc1nn2c3ccccc3n(CCO)c2nc1=O	0.3	-0.6	-2.0	4.5	2182	-0.6
CC(=O)N(Cc1cc2cc(C)c(C)cc2n2nnnc12)CC1COCCO1 (stereo not drawn)	1.7	-1.0	-0.6	7.7	22636*	1.5
CC1=C(CC(=O)c2ccccc2)C(=O)c2ccccc2C1=O	7.0	1.1	-2.2	5.3	18823*	?
O=C(CSc1ccccc1)NC(=O)NCc1ccccc1	-7.9	83.6*	-7.7	8.2	4361	-1.4
Cc1cc(C(=O)NNC(=S)NCC2CCCO2)cs1 (stereo not drawn)	1.2	0.2	-8.0	5.9	19574*	2.5
CCCCc1c(-c2ccc(F)cc2)ncn1CCc1ccccc1OC	-2.6	·	8.4	·	5513	-0.2
COc1cccc(NC(=O)CN(C)C(=O)c2ccc(OCc3ccccc3)c(OC)c2)c1	20.8	-1.2	1.9	-0.2	5859	1.8
C=CCN(c1ccc(C(=O)Nc2ccc(C)cc2)cc1)S(C)(=O)=O	-5.9	-1.4	-5.1	13.8	3580	-1.0
CSc1nc(C)cc(OCC(=O)n2nc(C)cc2C)n1	0.1	-1.5	-4.6	0.3	23438*	?
CC(C)(C(=O)c1ccccc1)/[N+]([O-])=C/c1ccc(F)cc1	4.5	-0.1	-3.9	0.9	9958	-0.7
Oc1ccc(N=Nc2ccc(Br)cc2)c(O)c1	-11.1	1.2	-1.3	-6.8	3530	-3.2
CCN(C(=O)c1cc2ccccc2oc1=O)c1cccc(C)c1	-1.7	0.0	-2.2	-7.1	20635*	-1.4
COc1ccc(S(=O)(=O)NN=C2CCCC2)cc1	0.1	-0.4	-1.1	-5.9	20396*	-1.0
CC(C)c1ccc(CCNC(=O)CCNS(=O)(=O)c2ccc(Br)cc2)cc1	-0.9	0.4	-5.6	-19.4	?	-3.0
Cc1nn(CCOc2ccccc2)c(=O)n1-c1cccc(F)c1	8.2	-1.3	-21.0	-8.8	16398*	7.2
Cc1cc(-n2nnc3ccccc32)nc2ccccc12	-6.4	0.3	0.2	4.1	17243*	-2.6
COc1ccccc1NC(=O)CSc1nncn1-c1ccccc1	?	-2.1	-1.8	7.8	4323	-1.3
COc1ccc(C(=O)OCCN=C2NS(=O)(=O)c3ccccc32)cc1OC	6.9	0.9	2.4	-1.9	21489*	6.9

Assay outcomes (PubChem BioAssay)
